# Laboratory results reported in PubChem BioAssay AID488890 (Southern Research Specialized Biocontainment Screening …, 2010).
# In all, about 320,000 compounds went through this assay and about 1,300 (0.41%) were called active. Inconclusive results (about 3%) are left out. The rule behind the calls is not given here. Not all results are given here. Results with a measured potency or affinity are listed apart.
# Experiment: growth inhibition of non-replicating M. tuberculosis (AID 488890);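 note: plate controls were DMSO cells for no effect and high antibiotic wells for full effect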
# Details: Mycobacterium tuberculosis non-replicating, at 25 µM, stronger effect = higher value
row,SMILES,inhibition
1,COc1ccc(/C=N/NC(=O)NC23CC4CC(CC(C4)C2)C3)c(OC)c1,27.6%
2,Cc1ccc(-c2noc(=O)n2CC(=O)Nc2ccc(S(=O)(=O)NC3CC3)cc2)cc1,11.5%
3,O=C(NCCN1CCN(c2ccccc2)CC1)C1CCN(S(=O)(=O)c2cccc3nonc23)CC1,18.8%
4,O=C(NC1CCCCCC1)c1ccc(CS(=O)(=O)Cc2ccc(F)cc2)o1,1.29%
5,Nc1nc(NCc2c(F)cccc2Cl)nn1-c1ccccc1,2.25%
6,CCCSc1nnc(Cn2c(=O)sc3ccccc32)n1-c1ccccc1,7.2%
7,CN(CC(=O)Nc1cccc(F)c1)C(=O)c1ccc(OCC2CCCO2)cc1 (stereo not given),-4.27%
8,CCOC(=O)C1CCN(S(=O)(=O)c2ccc(C)c(C)c2)CC1,-7.38%
9,Cc1ccc(S(=O)(=O)N2CCC(C(=O)OCC(=O)NCCc3ccccc3)CC2)cc1C,27.8%
10,O=C(NCCC(=O)N(CCc1ccccc1)Cc1ccccc1)c1ccc(Br)cc1,22.1%
11,Fc1ccc2nc(C(F)(F)F)cc(N3CCOCC3)c2c1,-5.99%
12,COc1cccc2sc(NN)nc12,-6.89%
13,COc1ccccc1-c1nnc(Nc2nc3c(OC)cccc3s2)o1,19%
14,COc1cccc2sc(Nc3nc(-c4ccncc4)cs3)nc12,31.8%
15,COc1ccc(-c2nnc(Nc3nc4c(OC)cccc4s3)o2)c(OC)c1,60.8%
16,O=C1Cc2ccccc2C(=O)N1Cc1ccccc1,-3.14%
17,Cc1cc(C)nc(NC(=O)c2ccc(Br)s2)n1,55.2%
18,COc1ccc(Cl)cc1NC(=O)CN(C)C(=O)c1ccc(-n2cncn2)cc1,0.55%
19,Nc1c(-c2ccccc2)cnn1-c1ccccc1,-6.23%
20,O=C(Nc1cccnc1)c1cc(-c2ccc(Cl)cc2)on1,71%
21,O=C(Nc1cccnc1)c1ccc(-c2cc(Cl)ccc2Cl)o1,-8.82%
22,O=C(NNC(=O)c1ccccc1O)c1ccc(-c2ccc([N+](=O)[O-])cc2)o1,-16.6%
23,CC(=O)NC(=O)c1ccc(-c2ccc(Cl)cc2)o1,57.6%
24,COC(=O)c1sccc1-c1ccc(C(=O)Nc2cccnc2)o1,-4.8%

row,SMILES,inhibition
1,CCOC(=O)c1cccc(NC(=O)c2cccnc2)c1,-4.27%
2,CCN(CC(=O)Nc1c(F)cccc1F)C(=O)CNC(=O)c1ccc2ccccc2c1,18.6%
3,CN(C)S(=O)(=O)c1cccc(C(=O)NC(=S)N(CCC#N)Cc2cccnc2)c1,42.5%
4,COCC(=O)N1CCC(Oc2ccc(C(=O)N3CCCCCC3)cc2)CC1,-1.31%
5,COc1ccc(-c2sc3ccccc3c2-c2ccc(O)cc2)cc1,17.4%
6,COc1ccc(NC(=O)CN(C)S(=O)(=O)c2ccc3c(c2)CCCN3C(C)=O)cc1,-3.38%
7,Cc1onc(C(=O)N2CCC(Cc3ccccc3)CC2)c1[N+](=O)[O-],-6.71%
8,CCOC(=O)CSc1nc2c(sc(=S)n2-c2ccc(CC)cc2)c(=O)[nH]1,48.4%
9,COc1ccc(NC(=O)CNc2ccccc2N2CCCC2=O)cc1S(=O)(=O)N1CCOCC1,13.9%
10,Cn1cccc1CC(=O)N/N=C/c1cc([N+](=O)[O-])ccc1Cl,14.2%
11,COC(=O)c1ccc(-c2ccc(C(c3c(C)[nH][nH]c3=O)c3c(C)[nH][nH]c3=O)o2)cc1,36.5%
12,Cc1[nH][nH]c(=O)c1C(c1ccc(-c2cccc(C(=O)O)c2)o1)c1c(C)[nH][nH]c1=O,-6.98%
13,Cc1c(NC(=S)NC(NC(=O)C(C)(C)C)C(Cl)(Cl)Cl)c(=O)n(-c2ccccc2)n1C (stereo not given),1.72%
14,O=C1OCC(CO)(CO)N=C1NNc1ccccc1[N+](=O)[O-],4.31%
15,CC1(CC(=O)N/N=C/c2ccc(-c3ccc(Cl)cc3)o2)OCCO1,69.5%
16,Cc1ccc(C(=O)N/N=C\c2ccc(-c3ccc(Cl)c(Cl)c3)o2)cn1,16.6%
17,CCC(=O)N/N=C/c1ccc(-c2ccc([N+](=O)[O-])cc2)o1,74.5%
18,O=C(CN1CCOCC1)N/N=C/c1ccc(-c2ccc(C(=O)O)cc2)o1,2.35%
19,Cc1ccc(C(=O)N/N=C/c2ccc(-c3cccc(Cl)c3)o2)cn1,-3.58%
20,O=C(CN1CCOCC1)N/N=C/c1ccc(-c2cccc(Cl)c2Cl)o1,20.1%
21,CN(C)c1ccc(C(=O)N/N=C/C23CC[C@@H](O)CC2(O)CC[C@@H]2[C@@H]3CCC3(C)C(C4=CC(=O)OC4)CCC23O)cc1 (stereo not given in full),-3.55%
22,CCOC(=O)c1cc(C)n(-n2cnnc2)c1C,-3.13%
23,COc1ccc2c(c1)nc(SCC(=O)C(C)(C)C)n2C,7.17%
24,N#CC(=NCc1cccnc1)C1=C(O)c2ccccc2C1=O,16.1%

row,SMILES,inhibition
1,COc1ccc(N=C(C)C2=C(O)c3ccccc3C2=O)cc1,21%
2,COC(=O)C1=C(C)N(CCCC(=O)O)C(=O)NC1c1ccc(OC)cc1 (stereo not given),-3.65%
3,CCOc1ccc(N2C(=O)CNC2=S)cc1,27.5%
4,CCOc1ccc(N2CC(=O)N(c3ccc(OCC)cc3)CC2=O)cc1,2.08%
5,CN(C(=O)c1ccccc1C(=O)OCC(=O)NCc1cccs1)C1CCCCC1,-0.2%
6,O=C(c1ccc(Br)o1)N1CCN(c2ccc(F)cc2)CC1,66.9%
7,CN(C)C(=O)c1cccn1-c1ncc(C(F)(F)F)cc1Cl,-7.62%
8,O=c1c2ccccc2nc(-c2ccccc2)n1-c1ccccc1O,49.7%
9,COc1ccccc1-n1c(-c2ccccc2Br)nc2ccccc2c1=O,5.34%
10,O=C(CCC(=O)N1CCN(c2ccc(F)cc2)CC1)c1ccc(Cl)cc1,37.7%
11,Cc1c(Cl)cccc1NC(=O)C1CCCN(S(C)(=O)=O)C1 (stereo not given),1.51%
12,Cc1ccc(S(=O)(=O)N2CCCCC2)cc1NC(=O)COC(=O)C1=COCCO1,-3.36%
13,CC(=O)c1c(O)cc(C(C)C)n(-c2ccccc2)c1=O,6.76%
14,C=CCNC(=O)N[C@@H](CCSC)C(=O)OC,-9.43%
15,O=C(COC(=O)c1n[nH]c2ccccc12)NCCc1ccc(Cl)cc1,18.4%
16,CCCn1c(CNc2ccc(Br)cc2)nc2ccccc21,66.1%
17,Cn1c(CNc2ccc(O)cc2)nc2ccccc21,73.1%
18,Cc1ccccc1NCc1nc2ccccc2n1C,34.2%
19,CCCn1c(CNC(=O)Cc2ccccc2)nc2ccccc21,-2.66%
20,COc1ccc(S(=O)(=O)N2CCC(C(=O)N3CCCCC3)CC2)cc1,-4.95%
21,O=C(CNC(=O)c1cccs1)NCC(=O)OCc1ccccc1Br,20.5%
22,Cc1ccc(S(=O)(=O)Nc2ccc(F)cc2)cc1C(=O)N1CCOCC1,-12.4%
